# The list is not random: actives were taken first. Their share in the collection is about 3%.
# KAT2A inh = GCN5L2 (KAT2A) acetyltransferase inhibition; AID 504327; Potency, µM (doses to about 58.9 µM), for inactives: top-dose activity change, negative = inhibition, most hits filed as inhibitors; GCN5L2 HAT assay, ThioGlo1 CoA-SH fluorescence; 390,000 tested, 0.21% active; also: % is scaled to controls: 0 for no effect and ±100 for the full control effect
#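 GCN5L2 (20nM final) in 50mM HEPES, 0.1mM EDTA pH 7.5, 0.01% Tween-20 was preincubated 15 min at room temperature with compound, then given ThioGlo1 (50uM), H3(1-25) peptide (75uM) and acetyl-CoA (70uM); CoA-thiol fluorescence (Ex340/Em540) was read at 0 and 20 min.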
# VDR inhibitor = blocks the human vitamin D receptor; 400,000 tested, 0.93% active; Potency, µM, for the others: max response, negative = inhibition, actives largely listed as inhibitors; VDR-SRC2-3 peptide fluorescence polarization, 2 h; also: % is scaled to controls: 0 for no effect and ±100 for the full control effect
# Target sequence (P11473 whole entry, looked up): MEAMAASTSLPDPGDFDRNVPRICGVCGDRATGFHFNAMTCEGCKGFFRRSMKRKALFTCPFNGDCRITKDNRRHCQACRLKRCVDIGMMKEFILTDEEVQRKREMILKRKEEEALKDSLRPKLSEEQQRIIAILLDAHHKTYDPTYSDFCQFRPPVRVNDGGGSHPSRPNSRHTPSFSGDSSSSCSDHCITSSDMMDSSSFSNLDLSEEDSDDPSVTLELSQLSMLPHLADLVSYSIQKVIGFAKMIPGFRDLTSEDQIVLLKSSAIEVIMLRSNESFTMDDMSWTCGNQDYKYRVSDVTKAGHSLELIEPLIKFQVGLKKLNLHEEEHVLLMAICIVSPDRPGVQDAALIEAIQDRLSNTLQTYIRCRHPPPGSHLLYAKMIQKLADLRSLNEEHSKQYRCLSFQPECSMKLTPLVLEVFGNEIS
#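 After 23 nl compound addition and a short centrifugation, plates sat for 2 hours at ambient temperature; polarization of fluorescence then indicated loss of VDR binding to peptide SRC2-3.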
# USP1-UAF1 inh = inhibitors of human USP1/UAF1 deubiquitinase | O94782 | recombinant USP1/UAF1, Ub-Rhodamine cleavage fluorescence | Potency, µM (doses to about 57.1 µM), without a hit: top-dose activity change, negative = inhibition, usual class: inhibitors | 390,000 tested, 0.23% active; also: % is scaled to controls: 0 for no effect and ±100 for the full control effect; nearly all actives have a fitted effect of over 60% in size
#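 High-throughput fluorogenic screen: 1nM USP1/UAF1 complex, Ub-Rho substrate 150nM final, 50mM HEPES pH 7.8 with 0.5mM EDTA, 0.1 mg/ml BSA, 1mM TCEP and 0.01% Tween-20.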
# PLK1 PBD inh = PLK1 (human) polo-box domain binding inhibition; Potency, µM, without a hit: max response, negative = inhibition, actives largely listed as inhibitors; 360,000 tested, 2.8% active; P53350; Plk1 PBD binding of FITC phosphopeptide, fluorescence polarization; AID 720504; also: series mostly up to about 57 µM; % is scaled to controls: 0 for no effect and ±100 for the full control effect; nearly all actives have a fitted effect of over 65% in size
# PTAP TSG101 blk = blocks PTAP/TSG101 interaction to inhibit HIV-1 budding. 340,000 tested, under 10 active. Q99816. Fluorescence polarization, FITC-PTAP peptide / Tsg101 binding. Potency, µM (highest dose often 115 µM), without a hit: at the top dose activity change, negative = inhibition, most hits filed as inhibitors; active = well fitted inhibition curve with a large enough effect in the main read-out, with a control signal flat, not every such curve was filed as active; inconclusive = small, poorly fitted or top-dose-only effect, or effect the other way, or a change in a side signal; inactive = no such curve, though single readings can be large or run the other way; also: % of control where 0% means no effect
#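 Compounds were pin-transferred onto Tsg101 binding domain (10 uM final) in HEPES pH 7.5 buffer, then FITC-PTAP peptide was added at 50 nM final. After 20 min at RT, polarization reported peptide displacement across a qHTS concentration series.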
# The depositor's hits bear a star; u = inconclusive; x = no result shown; ! = a repeat was not active. Unless noted, calls follow the shape of the dose curve; as a rule, active = well fitted curve in the direction sought with a large enough effect; inconclusive = small, poorly fitted or top-dose-only effect, or another doubt; inactive = no such curve, though single readings can be large; an effect the other way counts as inactive or inconclusive. Potency is read from the fitted curve at half-maximal effect.
SMILES,KAT2A inh,VDR inhibitor,USP1-UAF1 inh,PLK1 PBD inh,PTAP TSG101 blk
O=c1[nH]c(CSc2nnc(Nc3ccccc3)s2)nc2ccccc12,-2%,-30%,-15%,27µM*,0%
c1cncc(CNc2ncnc3ccc(-c4ccoc4)cc23)c1,28µM*!,u,x,x,-1%
CC(C)(C)C(=O)Oc1ccc(S(=O)(=O)Nc2ccccc2C(=O)NCC(=O)O)cc1,-6%,9%,x,x,x
Cc1ccc(S(=O)(=O)n2cccc2C)cc1,x,-7%,-4%,-8%,0%
CCNC(=O)c1ccccc1SCC(=O)Nc1ccc(F)cc1,-4%,u,-11%,9.5µM*,-2%
O=C(Nc1cccc(C(F)(F)F)c1)Nc1cc(Cl)ccc1C(=O)O,22µM*,50µM*,x,x,x
Cc1ccc(C(=O)NNC(=O)c2ccccc2)cc1S(=O)(=O)N1CCCCC1,3%,4%,-21%,2%,-7%
Fc1ccc(-c2nc3ccccc3[nH]2)cc1,-6%,2%,-1%,u,-11%
CCOC(=O)C(C)Sc1nc2c(c(=O)[nH]c(=O)n2C)n1C/C=C(/C)Cl (stereo unspecified),-1%,u,-22%,12µM*,-13%
C=C(CN(C)C)C(=O)c1cc(OC)c(OC)cc1OC,x,50µM*,2%,17µM*,-1%
Cc1nc(Nc2ccc(Cl)cc2Cl)sc1C(=O)Nc1ccccc1,-9%,-17%,-17%,-4%,-5%
COc1ccc(/C=C2\N=C(C)OC2=O)cc1OC(C)=O,12%,50µM*,-8%,-25%,-5%
N#C/C(=C\c1c(Oc2ccc(Cl)cc2)nc2ccccn2c1=O)C(=O)NC1CCS(=O)(=O)C1 (stereo unspecified),-5%,50µM*,-13%,-11%,-3%
Cc1cc(O)c2ccccc2c1O,-11%,35µM*,x,x,x
N[C@](CC1c2ccccc2Oc2ccccc21)(C(=O)O)[C@H]1C[C@@H]1C(=O)O,-9%,11%,x,x,x
COc1ccccc1/C=C/C=N/NC(=O)CCC1C(=O)NN=C1C (stereo unspecified),-12%,-29%,-10%,27µM*,-8%
CC[C@]1(O)C[C@@H]2CN(CCc3c([nH]c4ccccc34)[C@@](C(=O)OC)(c3cc4c(cc3OC)N(C)C3[C@]45CCN4CC=C[C@](CC)(C45)[C@@H](OC(C)=O)[C@]3(O)C(=O)OC)C2)C1 (stereo partly specified),-16%,16%,x,x,x
Cn1c(SCC(=O)c2cc(Cl)c(Cl)s2)nnc1-c1ccco1,2%,-22%,-7%,21µM*,0%
COc1ccc(C2Nc3ccccc3C(=O)N2Cc2ccco2)cc1COc1c(C)cccc1C (stereo unspecified),x,14µM*,x,x,x
O=C(/C=C/c1ccccn1)c1cc(Br)ccc1O,-28%,u,-10%,11µM*,-4%
O=C(CCn1c(=O)c2cccn2c2ccc(F)cc21)NCc1ccccc1F,-2%,12%,15%,x,x
O=C(NS(=O)(=O)c1ccccc1)c1ccccc1O,-25%,-4%,-14%,24µM*,-8%
O=C1c2cccc3c(O)ccc(c23)C(=O)N1Cc1ccccc1,-16%,9%,6.3µM*,6µM*,u
CSc1sccc1/C=N/O,3%,5%,-17%,0%,-8%
COc1ccc2oc(=O)cc(CN3CCN(C(=O)c4ccccc4Br)CC3)c2c1,-5%,15%,-9%,x,x
Cc1ccccc1OCCOC(=O)c1c(-c2ccccc2)noc1C,-7%,5%,-17%,-7%,-3%
Cc1[nH]c2ccc(C(=O)NCCN3CCOCC3)cc2c1C,3%,2%,-18%,-6%,-1%
CC(C)C(=O)SCCCCCCC(=O)Nc1nc(-c2ccccc2)cs1,-18%,2%,x,x,x
CCOC(=O)c1cc2c(=O)n3ccccc3nc2n(C(C)C)c1=NC(=O)C(C)(C)Oc1ccc(Cl)cc1,1%,-20%,-16%,x,x
O=[N+]([O-])c1cccc(C(=S)N2CCN(c3ccccc3)CC2)c1,-3%,u,-4%,12µM*,-2%

# Assay outcomes from PubChem BioAssay.
